From PubChem BioAssay (NCATS)
Records with an inconclusive call do not appear. Activity calls are given as the source filed them. The call rests on the fitted dose curve; in most records, active means well fitted inhibition curve with a large enough effect; inconclusive means small, poorly fitted or top-dose-only effect; inactive means flat fitted curve, though single readings scatter.

Target: Calcium and integrin-binding protein 1 (Homo sapiens) (UniProt Q99828)
Experiment: Primary qHTS for Identification of Calcium Integrin Binding Protein 1 (CIB1) Competitor (AID 1508620);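 further: GST tagged CIB1 binding a fluorescein labelled alphaIIb integrin peptide tracer; top concentration of the series differs between compounds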
Conditions: CIB1-GST / FITC-alphaIIb peptide fluorescence polarization; series mostly up to 57.7 µM; activity change, negative = inhibition: at the top concentration
Method in brief: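 CIB1-GST (1 uM final) and compound incubated 15 min at room temperature before adding FITC-alphaIIb peptide tracer (100 nM final). Competition for binding read by fluorescence polarization (ex 480, em 540) after another 15 min at room temperature.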
On the % scale 0 is the no-effect control and ±100 the full control effect.

Calcium and integrin-binding protein 1 (Homo sapiens), sequence (Q99828 whole entry, looked up): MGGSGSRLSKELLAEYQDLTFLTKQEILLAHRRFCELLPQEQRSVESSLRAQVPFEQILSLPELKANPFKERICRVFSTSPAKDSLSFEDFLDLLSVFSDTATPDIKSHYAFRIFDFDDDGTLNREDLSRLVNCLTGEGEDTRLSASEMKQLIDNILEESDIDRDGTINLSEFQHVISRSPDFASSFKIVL

SMILES	activity change, negative = inhibition
COc1ccc2c(c1)N1C(=O)C[C@@]34C=CC[N@+]5([O-])CC[C@H]2[C@H](CC3)[C@@]145	-6.34% (inactive)
CC(C)C1CCC(C(=O)N[C@@H](Cc2ccccc2)C(=O)O)CC1 (some centres undefined)	-1.44% [at 114 µM] (inactive)
O=C(/C=C/c1ccc(O)cc1)O[C@H]1[C@H](OC2CCCCC2O)O[C@H](CO)[C@@H](O)[C@@H]1O (some centres undefined)	5% (inactive)
C[C@@H]1O[C@@H](O[C@H]2[C@@H]3C=CO[C@@H](O[C@@H]4O[C@H](CO)[C@@H](O)[C@H](O)[C@H]4O)[C@@H]3[C@@]3(CO)O[C@@H]23)[C@H](O)[C@H](OC(=O)/C=C/c2ccc(O)cc2)[C@H]1OC(=O)/C=C/c1ccc(O)cc1	-7.06% [at 30.2 µM] (inactive)
C=C(C(=O)O)[C@@H]1CC[C@H](C)[C@@H]2CC(=O)C(C)=C2C1	-0.516% [at 114 µM] (inactive)
C=C1[C@@H]2CC[C@@]3(C)[C@H](c4ccoc4)OC(=O)C[C@]13O[C@H]1CC(=O)C(C)(C)[C@H](C(O)C(=O)OC)[C@]12C (some centres undefined)	5.16% (inactive)
CC(C)(O)c1ccc2c(c1)C(=O)C[C@H]1[C@](C)(C(=O)O)CCC[C@]21C	4.04% (inactive)
Cc1ccc(C)c(NC(=O)CNS(=O)(=O)c2ccc3[nH]c(=O)oc3c2)c1	-7.32% [at 114 µM] (inactive)
CC1C2=CC(=O)OC2(O)CC2C1C(OC(=O)c1ccccc1)C(OC(=O)c1ccccc1)C1(O)C2(C)CCC(O)C1(C)C(=O)O (centres undefined)	-2.61% [at 30.2 µM] (inactive)
COc1c(O[C@@H]2O[C@H](CO)[C@@H](O)[C@H](O)[C@H]2O)c(CCC(=O)O)cc2ccoc12	0.882% (inactive)
CC1(C)CC[C@]2(C(=O)O[C@@H]3O[C@H](CO)[C@@H](O)[C@H](O)[C@H]3O)CC[C@]3(C)C(=CCC4[C@@]5(C)C[C@@H](O)[C@H](O)[C@@](C)(CO)C5[C@H](O)C[C@]43C)C2[C@@H]1O (some centres undefined)	-2.83% [at 30.2 µM] (inactive)
CC(C)(O)C1CC=C(C(=O)OC[C@H]2O[C@@H](OC(=O)C3=CCC(C(C)(C)O)CC3)[C@H](O)[C@@H](O)[C@@H]2O)CC1 (some centres undefined)	3.63% (inactive)
C[C@]12CCC[C@](C)(C(=O)O)C1CCC13CC(CO)C(CCC12)C3 (some centres undefined)	0.458% (inactive)
COc1ccc(C2OCC3C(c4cc(OC)c5c(c4)OCO5)OCC23)cc1OC (centres undefined)	-1.31% (inactive)
COC(=O)C1=CO[C@@H](O[C@@H]2O[C@H](CO)[C@@H](O)[C@H](O)[C@H]2O)[C@@H]2C(C)CC(=O)[C@]12O (some centres undefined)	2.44% (inactive)
C/C=C(/C)C(=O)OC1CC(C)(C)CC2C3=CCC4C5(C)CCC(OC6OC(C)C(OC7OC(C(=O)O)C(O)C(OC8OC(CO)C(O)C(O)C8OC8OC(CO)C(O)C(O)C8O)C7O)C(O)C6O)C(C)(C)C5CCC4(C)C3(C)C(OC(=O)/C=C/C=C/C=C/CCC)C(OC(C)=O)C12CO (centres undefined)	0.802% [at 12.4 µM] (inactive)
CCCC/C=C\CCCCCc1cc(=O)c2ccccc2n1C	3% (inactive)
C=CC1(C)CC2CCC3C(C)(C(=O)O)CCCC3(C)C2=CC1=O (centres undefined)	-0.857% (inactive)
C/C=C/C=C/C=C/C(=O)O[C@@H]1[C@@H](OC)C2=C(C(=O)N(C(CCC(=O)O)C(=O)O)C2)[C@@]2(C)CCCC(C)(C)[C@H]12 (some centres undefined)	-4.35% (inactive)
CC(C)=CCC[C@](C)(O[C@@H]1O[C@H](CO[C@@H]2OC[C@H](O)[C@H](O)[C@H]2O)[C@@H](O)[C@H](O)[C@H]1O)[C@H]1CC[C@]2(C)[C@@H]1[C@H](O)C[C@@H]1[C@@]3(C)CC[C@H](O[C@@H]4O[C@H](CO)[C@@H](O)[C@H](O)[C@H]4O[C@@H]4O[C@H](CO)[C@@H](O)[C@H](O)[C@H]4O)C(C)(C)[C@@H]3CC[C@]12C	-4.96% (inactive)

SMILES	activity change, negative = inhibition
CC1(C)C2CC[C@@]34CC(CC[C@H]3[C@]2(C)CC[C@@H]1O[C@@H]1O[C@H](CO)[C@@H](O)[C@H](O)[C@H]1O)[C@](C)(O)C4 (some centres undefined)	1.32% (inactive)
CC(C)(CC(=O)N1CCCC1)NCC(=O)N1C[C@@H](F)C[C@H]1C#N	-4.61% [at 114 µM] (inactive)
O=C(O)c1ccnc(-c2cc(C(=O)NCCc3ccccc3)ccn2)c1	-16.3% [at 114 µM] (inactive)
C=CCc1cc(OC)c(OC(C)C(O)c2ccc(O)c(OC)c2)c(OC)c1 (centres undefined)	4.24% (inactive)
COc1cc(O)cc2c1C(=O)OC(C)C2 (centres undefined)	1.15% [at 114 µM] (inactive)
CC1=C2C(=O)C=C(CO)C2[C@H]2OC(=O)[C@H](C)[C@@H]2[C@@H](OC(=O)Cc2ccc(O)cc2)C1 (some centres undefined)	-2.67% (inactive)
CC1C(=O)OCC2=CC[N+]3([O-])CCC(OC(=O)C(C)(O)C1(C)O)C23 (centres undefined)	2.76% (inactive)
C=C[C@@]1(C)CCC2=C([C@H]1OC(C)=O)[C@H](OC(C)=O)CC1[C@](C)(C(=O)OC)CC[C@H](OC(C)=O)[C@]21C (some centres undefined)	-0.873% (inactive)
O=C(OC[C@H]1O[C@H](O[C@H]2CO[C@H](CO)[C@@H](O)[C@@H]2O)[C@H](O)[C@@H](O)[C@H]1O)c1ccccc1	2.17% (inactive)
CC(=O)OC1CC(C(C)(C)O)OC2CCC3(C)OC4=C(C(=O)C=C5C(C)C(OC(C)=O)C6(C)C(C)OC546)C(O)C3C12C (centres undefined)	-3.14% [at 30.2 µM] (inactive)
C[C@@H]1CC[C@]2(C(=O)O[C@@H]3O[C@H](CO[C@@H]4O[C@H](CO)[C@@H](O[C@@H]5O[C@@H](C)[C@H](O)[C@@H](O)[C@H]5O)[C@H](O)[C@H]4O)[C@@H](O)[C@H](O)[C@H]3O)CC[C@]3(C)C(=CCC4[C@@]5(C)C[C@@H](O)[C@H](O)[C@@](C)(CO)C5CC[C@]43C)C2[C@H]1C (some centres undefined)	1.59% [at 30.2 µM] (inactive)
C=C(C)[C@@H]1CC[C@]2(C(=O)O)CC[C@]3(C)C(CCC4[C@]5(C)C(CC[C@]43C)C(C)(C)[C@@H](O)[C@@H]5C(=O)O)C12 (some centres undefined)	-1.97% (inactive)
COc1cc2c(cc1O)CC(O)(CO)C(CO)C2c1ccc(OC2OC(CO)C(O)C(O)C2O)c(OC)c1 (centres undefined)	4.83% (inactive)
COC(=O)c1ccc(OC)cc1O[C@@H]1O[C@H](CO[C@@H]2OC[C@@H](O)[C@H](O)[C@H]2O)[C@@H](O)[C@H](O)[C@H]1O	0.733% (inactive)
CC(C)(OC1OC(CO)C(O)C(O)C1O)C1CCC(O)(CO)C2CC(=O)C(C)(O)C2C1 (centres undefined)	4.08% (inactive)
C[C@]1(O)CC[C@@H]2C(C(=O)O)=CO[C@@H](O[C@@H]3O[C@H](COC(=O)/C=C/c4ccc(O)c(O)c4)[C@@H](O)[C@H](O)[C@H]3O)[C@@H]21	0.297% (inactive)
CC(C)C1CCC(CO)=CC1/C=C(\CO)C(=O)OCC1(O)CCC(C(C)C)C2C=C(C(=O)O)COC(=O)C21 (centres undefined)	1.89% (inactive)
OCC(O)C(c1c[nH]c2ccccc12)c1c[nH]c2ccccc12 (centres undefined)	-1.13% [at 114 µM] (inactive)
O=C(Cc1ccccc1)OC[C@H]1O[C@H](O[C@H]2O[C@H](CO)[C@@H](O)[C@H](O)[C@H]2O)[C@H](O)[C@@H](O)[C@@H]1O	-2.06% (inactive)
